# Bioassay records as filed in PubChem.
# Cardiac RTF inh = cardiac RTF calcium sensitivity inhibitors, primary screen, biochemical, IANBD-TnC fluorescence, EC70 calcium; inhibition, % at 7.15 µM; 340,000 compounds, 0.12% hits; Troponin I, cardiac muscle (Homo sapiens) + Troponin T, cardiac muscle (Homo sapiens) + …; AID 493244, 2011; IANBD-labeled cardiac RTF, Ca2+ fluorescence;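 active means inhibition above the mean inhibition of all tested compounds plus 3 SD, cut at about 17% in these data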;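 further: assay run at fixed EC70 calcium of 1.6 mM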
# IDE act = human IDE activators in live cells, primary screen, fluorescence polarization, HEK cells, FAbeta-B substrate; Insulin-degrading enzyme (Homo sapiens), P14735; FAbeta-B cleavage; 0% vehicle, 100% cell-free pure enzyme wells; activation, % at 5.96 µM; 340,000 compounds, 0.073% hits;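 active means activation above the mean of all tested compounds plus 3 SD, set per screening campaign, cut at about 17% in these data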
# Target sequence (P14735 whole entry, looked up): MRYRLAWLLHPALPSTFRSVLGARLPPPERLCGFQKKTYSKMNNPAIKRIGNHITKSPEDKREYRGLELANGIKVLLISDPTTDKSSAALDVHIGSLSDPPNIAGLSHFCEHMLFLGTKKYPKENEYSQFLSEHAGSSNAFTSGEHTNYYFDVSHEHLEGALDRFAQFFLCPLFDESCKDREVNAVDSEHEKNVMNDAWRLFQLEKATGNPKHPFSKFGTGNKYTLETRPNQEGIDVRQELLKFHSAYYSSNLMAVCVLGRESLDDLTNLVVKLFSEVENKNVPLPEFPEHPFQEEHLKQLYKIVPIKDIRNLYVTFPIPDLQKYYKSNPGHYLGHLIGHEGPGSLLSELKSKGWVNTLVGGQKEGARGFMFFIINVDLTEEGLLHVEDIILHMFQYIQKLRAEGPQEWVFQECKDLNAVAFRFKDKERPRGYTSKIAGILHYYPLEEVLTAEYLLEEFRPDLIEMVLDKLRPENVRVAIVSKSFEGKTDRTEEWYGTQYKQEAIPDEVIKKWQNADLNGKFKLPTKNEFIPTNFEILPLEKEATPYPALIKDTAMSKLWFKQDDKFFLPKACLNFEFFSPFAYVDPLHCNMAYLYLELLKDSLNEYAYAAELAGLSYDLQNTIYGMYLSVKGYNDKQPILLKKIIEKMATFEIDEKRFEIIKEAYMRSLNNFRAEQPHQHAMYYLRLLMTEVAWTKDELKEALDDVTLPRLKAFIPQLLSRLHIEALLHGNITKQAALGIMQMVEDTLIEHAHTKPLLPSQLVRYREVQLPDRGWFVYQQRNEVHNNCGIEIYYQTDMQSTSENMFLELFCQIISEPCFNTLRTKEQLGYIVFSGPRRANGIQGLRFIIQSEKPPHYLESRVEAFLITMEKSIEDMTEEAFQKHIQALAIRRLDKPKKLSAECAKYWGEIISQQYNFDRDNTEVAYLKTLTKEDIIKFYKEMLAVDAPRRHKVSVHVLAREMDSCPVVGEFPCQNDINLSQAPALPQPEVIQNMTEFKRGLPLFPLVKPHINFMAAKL
# RTF Ca sens act = cardiac RTF calcium sensitivity activators, primary screen, biochemical, IANBD-TnC fluorescence, EC20 calcium; 340,000 compounds, 0.24% hits; activation, % at 7.2 µM; Troponin I, cardiac muscle (Homo sapiens) + Troponin T, cardiac muscle (Homo sapiens) + …; IANBD-labeled TnC RTF fluorescence at EC20 calcium; 0% EC20 calcium, 100% full calcium;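 active means activation above the mean over all tested compounds plus 3 SD, cut at about 30% in these data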;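 further: rise in fluorescence read as greater calcium sensitivity of cardiac thin filaments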
# IDE inh = human IDE inhibitors in live cells, primary screen, fluorescence polarization, HEK cells, FAbetaB substrate | Insulin-degrading enzyme (Homo sapiens), P14735 | 320,000 compounds, 0.41% hits | FAbetaB cleavage | inhibition, % at 5.59 µM;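 active means percent inhibition above the average of all tested compounds plus 3 SD, set per screening campaign, cut at about 16% in these data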;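 further: IDE supplied by intact live HEK cells; FP after avidin binding of uncleaved biotin substrate so inhibition keeps polarization high; 0% = DMSO wells and 100% = 60 µM reference IDE inhibitor Ii1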
# CRFR2-BP antag = antagonists of CRF-BP/CRF-R2 complex, primary screen, cell-based, HEK293, calcium dye fluorescence, uHTS. CRF-induced calcium fluorescence. inhibition, % at 11.8 µM. 350,000 compounds, 0.59% hits. AID 588475, 2011;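 active means inhibition of the ligand-induced calcium signal above about 50% at the single tested concentration, limit read from the data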
# CRFR2-BP ag = agonists of CRF-BP/CRF-R2 complex, primary screen, cell-based, HEK293, calcium dye fluorescence, uHTS; CRF-binding protein / CRF receptor 2 complex (human); calcium dye fluorescence (FLIPR); percent of saturating CRF peptide response; activation, % at 13.2 µM; 350,000 compounds, 0.46% hits;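 active means activation of at least 50%, plus an integration ratio under a set limit after plate pattern correction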;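 further: plate controls were neutral control wells without compound for no effect and CRF at EC100 for full effect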
# * = called active by the depositor; · = no result given. An excerpt weighted towards active compounds, which were near 1.5% of everything screened.
SMILES,Cardiac RTF inh,IDE act,RTF Ca sens act,IDE inh,CRFR2-BP antag,CRFR2-BP ag
O=C(O)c1ccc(-n2cccc2/C=C2/NC(=O)N(c3cccc(Cl)c3)C2=O)cc1,-1.5,-1.2,-5.2,·,-6.7,-2.3
CCOc1cc(/C=N\NC(=O)C2C(=O)NCC2c2ccccc2)ccc1OC (stereo unspecified),2.2,1.2,-7.4,3.5,-74.4,56.1*
Nc1ccc(O)c(C(=O)O)c1,·,·,·,8.4,·,·
O=C(NCc1ccccc1)c1ccc(Cl)cc1,·,·,·,-1.1,85.8*,-1.5
O=C(Nc1nnc(S(=O)(=O)Nc2ccccc2)s1)c1ccccc1Cl,-0.1,8.1,0.0,-2.2,75.9*,-0.2
Cc1ccc(C(C)C)c2c1C(c1ccc3c(c1)OCO3)CC(=O)O2 (stereo unspecified),-2.5,6.0,-2.3,·,-8.1,66.3*
COC(=O)CC(NC(=O)c1ccc(C)cc1)c1ccc2c(c1)OCO2 (stereo unspecified),4.4,0.0,-2.1,-0.3,107.2*,-7.1
Oc1[nH]c2ccccc2c1N=Nc1c(F)c(F)c(Cl)c(F)c1F,-5.6,0.3,5.0,4.3,-4.6,-0.7
CCCNc1c(F)c(F)c2c(C)c3ccccc3nc2c1F,-48.1,-10.1,35.7*,7.1,-5.8,3.4
CC(=O)N1CCc2ccc(S(=O)(=O)N3CCN(C)CC3)cc21,5.2,1.3,-5.0,-0.9,-104.8,203.0*
Cc1cc(C)c(S(=O)(=O)CCC(C)C)c(=O)[nH]1,-4.2,1.6,2.2,0.5,13.0,-1.3
COc1ccccc1N1CCN(c2ccc3c(c2)S(=O)(=O)c2cccc(C(=O)NCc4ccc(F)cc4)c2C3=O)CC1,·,·,·,·,5.5,0.1
CC(C)(C)OC(=O)N1CCC(NC(=O)c2[nH]cnc2C(=O)Nc2ccccc2F)CC1,·,·,·,·,-0.2,-1.5
CCN1/C(=C/c2ccc3cc(C)ccc3[n+]2CC)Sc2ccc3sccc3c21,-88.3,-39.9,35.9*,7.1,-33.5,42.6
CCCCn1c(N)c(N(CC(C)C)C(=O)c2c(-c3ccccc3)noc2C)c(=O)[nH]c1=O,-0.7,3.8,-0.3,-0.7,7.3,-0.3
NC(=O)NC(=O)COC(=O)c1cccc(NS(=O)(=O)/C=C/c2ccccc2)c1,-4.2,-3.8,38.1*,-0.2,-1.5,-0.1
O=[N+]([O-])c1ccccc1C=NNC(=S)NN=Cc1ccccc1[N+](=O)[O-],4.6,-1.7,-1.4,·,56.9*,-2.2
Cc1cc(C(=O)Nc2c(F)cc(F)cc2Br)n(-c2ccccc2)n1,-4.6,0.9,11.9,0.7,-3.0,-1.3
O=C(CN1C(=O)NC2(CCOc3ccccc32)C1=O)NCCc1ccccc1 (stereo unspecified),-1.0,2.3,3.1,-4.3,-15.6,0.0
COc1ccc(OCc2cccc(C(=O)Nn3cc([N+](=O)[O-])cn3)c2)cc1,7.0,5.9,1.9,-4.0,52.6*,13.1
O=C(O)c1cccc2c1C(=O)c1ccc(N3CCCC3)cc1S2(=O)=O,-41.9,-7.0,35.8*,2.8,-3.6,17.0
O=C(NCC1CCCO1)C1CC(=O)N(c2ccc(Cl)cc2)C1 (stereo unspecified),-5.2,3.0,-3.0,-0.5,-10.2,0.1
O=C(Nc1nc2c(s1)CCCC2=O)c1cnccn1,-6.7,0.8,4.4,2.2,-32.8,-1.8
Cc1ccc(/C=c2/sc3nnc(-c4ccccc4Cl)n3c2=O)o1,-3.9,-3.3,-0.7,3.5,-20.6,-0.6
Cc1ccc(C(=O)O)cc1-c1ccc(C=C2C(=O)c3ccccc3C2=O)o1,-0.5,5.4,-7.6,4.5,-34.1,74.6*
SMILES,Cardiac RTF inh,IDE act,RTF Ca sens act,IDE inh,CRFR2-BP antag,CRFR2-BP ag
O=C(NCc1cccc(F)c1)c1cccc2c1C(=O)c1ccc(N3CCCC3)cc1S2(=O)=O,-84.7,-4.8,76.1*,12.9,-49.3,91.3*
C=CCn1c(O)c(N=NC(=O)OCC)c2ccccc21,-6.1,-1.4,7.4,0.2,9.2,1.8
COc1ccc(CCNC(=O)Cn2c(=O)n(-c3ccc(C)c(F)c3)c(=O)c3sccc32)cc1OC,-4.5,-1.7,-0.6,8.5,4.3,-0.5
Cc1ccc(C(=O)COC(=O)CCCC(=O)Nc2cc(C(F)(F)F)ccc2Cl)cc1C,0.9,2.8,-2.6,-4.4,-43.5,2.4
O=C(O)Cn1c2ccccc2c2ccccc21,-6.3,2.5,1.8,-3.9,-8.3,-3.0
S=C(NCc1ccccc1)Nc1ccc(Cl)cc1,-6.8,1.8,-3.5,-1.4,57.2*,7.8
Cc1cc(C(=O)CN2C(=O)NC(C)(c3ccc(F)c(F)c3)C2=O)c(C)n1C1CC1 (stereo unspecified),·,·,·,·,-24.9,17.3
CC(C)(C)n1nnnc1C(c1ccc(F)cc1)N(Cc1ccc(F)cc1)Cc1ccco1 (stereo unspecified),3.0,2.6,-1.1,0.9,-33.4,-0.6
O=C(/C=C/c1ccc([N+](=O)[O-])cc1)c1cccs1,-20.2,1.9,6.4,-4.8,-14.5,-0.9
CCOC(=O)C1CCCN(C2=NC(=O)/C(=C/c3ccc(OC)cc3)S2)C1 (stereo unspecified),-1.8,4.2,5.4,2.2,-0.9,-0.9
CSc1c(C#N)sc(=S)n1-c1ccc(C)cc1,-5.1,-0.4,7.3,0.8,55.8*,1.8
Cc1ccc2c(CC(=O)Nc3ccc(N4CCN(C)CC4)cc3C)coc2c1,-7.5,-0.1,0.9,-3.6,6.1,-1.5
Cc1cc2c(c(C)c1Cl)C(c1ccc3c(c1)OCO3)CC(=O)O2 (stereo unspecified),2.3,6.2,-3.8,·,-2.4,-2.6
CC1CCN(C(=O)c2[nH]cnc2C(=O)N[C@@H](C)C(=O)OC(C)(C)C)CC1,-13.3,0.5,-7.8,-3.3,54.2*,26.3
CCCCn1c(SCC(=O)NC2CC2)nc2cc(C(=O)OC)ccc2c1=O,·,·,·,·,5.0,1.0
O=C(CNc1cc(S(=O)(=O)N2CCOCC2)ccc1N1CCCC1)N1CCc2ccccc21,-4.5,9.2,-0.6,-0.6,-2.8,-1.8
O=C(Nc1ccccc1C(=O)N1CCOCC1)c1ccncc1,-5.6,-0.3,-2.6,2.2,102.0*,-5.5
CC(CCc1ccco1)NC(=O)CCc1nnc2ccc(NCc3ccccc3)nn12 (stereo unspecified),-6.8,5.5,-0.9,-2.3,53.0*,0.6
COc1cccc(/C=N/Nc2snc(SC)c2C#N)c1O,9.2,3.1,1.4,1.3,39.5,69.3*
CCOC(=O)C1=CC[C@@H](c2ccccc2Cl)N(S(=O)(=O)c2ccc(C)cc2)[C@H]1C(=O)OCC,10.4,0.1,-5.2,-1.8,-1.2,-0.5
O=C(NC1CCCCCC1)C1Cc2ccccc2CN1C(=O)c1ccco1 (stereo unspecified),8.6,4.2,2.1,-0.5,6.4,-1.6
